# The supplement of paper PMC9135407
# Several values for one entry are separate records, joined by “and”; a condition that tells them apart may be missing. Identical values can stand only once. Counter-ions that a name gives are not always drawn. In all, about 5,800 compounds went through this assay and about 620 (11%) showed activity. For the sample, actives were picked, then their nearest neighbours and some compounds at random. Values without a mark were called inactive.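 Rule for the calls: active = score above a cut-off or among the top three wells of a plate; in these data no inactive exceeds 0.85.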
# System: primary human hepatic stellate cells (donor 1)
# Test: scaled lipid accumulation score (0 = DMSO-like, 1 = nortriptyline-like); higher = stronger HSC inactivation (lipid re-accumulation), active = hit call of the paper
# Details: 48 h
# Description: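 Primary lipid accumulation screen in primary human hepatic stellate cell myofibroblasts (donor 1, passage 8) in 384-well plates. 100 nL of library compound was pin-transferred into 30 µL medium in duplicate, and cells were treated for 48 h. The 'Scaled' score combines distance from plate baseline, toxicity and reproducibility penalties, and is normalised to nortriptyline (positive) and DMSO (negative) controls on each plate. A hit is defined as scaled >0.85 or among the top 3 wells per plate.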
# [1] = library stock concentration: 10 mM
# [2] = library stock concentration: 1 mM
# [3] = library stock concentration: 3.33 mM
# [4] = library stock concentration: 6.4 mM
# [5] = library stock concentration: 80 uM
# [6] = library stock concentration: 400 uM
# [7] = library stock concentration: 2 mM
structure (smiles),measurement,setting,value
Cc1cc2c(cc1Cl)N(C(=O)Nc1ccc(Oc3cccnc3C)nc1)CC2,scaled lipid accumulation score,[1],0.832
Cc1cc2c(cc1Cl)N(C(=O)Nc1ccnc3ccccc13)CC2,scaled lipid accumulation score,[1],1.08 (active)
Cn1ccc2cc3c(cc21)CCN3C(=O)Nc1cccnc1,scaled lipid accumulation score,[1],≤ 0 and ≤ -0.006
CC(=Nc1ccccc1N)c1c(C)cc(=O)n(O)c1O,scaled lipid accumulation score,[1],≤ 0
CCCCCCCCCCCCCCCCOC[C@H](COP(=O)([O-])OCC[N+](C)(C)C)OC(=O)CCC [Butanoyl PAF],scaled lipid accumulation score,[2],≤ 0
CO[C@H]1C[C@@H]2CC[C@@H](C)[C@@](O)(O2)C(=O)C(=O)N2CCCC[C@H]2C(=O)O[C@H]([C@H](C)C[C@@H]2CC[C@H](n3cnnn3)[C@H](OC)C2)CC(=O)[C@H](C)/C=C(\C)[C@@H](O)[C@@H](OC)C(=O)[C@H](C)C[C@H](C)/C=C/C=C/C=C/1C [Zotarolimus(ABT-578)],scaled lipid accumulation score,[3],0.109
same,scaled lipid accumulation score,[1],≤ 0
OC[C@H]1NC[C@@H](O)[C@@H](O)[C@@H]1O [1-Deoxymannojirimycin hydrochloride],scaled lipid accumulation score,[1],≤ -0.006
same,scaled lipid accumulation score,library stock concentration: 25.1 mM,≤ -0.012
"CCCCC(C)(C)[C@H](O)/C=C/[C@H]1C=CC(=O)[C@@H]1C/C=C\CCCC(=O)O [16,16-dimethyl Prostaglandin A2]",scaled lipid accumulation score,[2],≤ 0
C#C[C@]1(O)CCC2C3CCC4=CC(=O)CC[C@@H]4C3CC[C@@]21CC (stereo partly drawn) [Norgestrel],scaled lipid accumulation score,[4],1.05 (active)
C#C[C@]1(O)CC[C@H]2[C@@H]3CCC4=CC(=O)CC[C@@H]4[C@H]3CC[C@@]21CC [Levonorgestrel],scaled lipid accumulation score,[2],≤ 0
same,scaled lipid accumulation score,[3],≤ 0
same,scaled lipid accumulation score,[4],0.107
same,scaled lipid accumulation score,[1],0.727
C#C[C@]1(O)CC[C@H]2[C@@H]3CCC4=CC(=O)CC[C@@H]4[C@H]3CC[C@@]21CC [Norgestrel-(-)-D],scaled lipid accumulation score,,≤ 0
C#C[C@]1(O)CC[C@H]2[C@@H]3CCC4=CC(=O)CC[C@@H]4[C@H]3CC[C@@]21CC,scaled lipid accumulation score,[1],0.195
C#CC1(O)CC[C@H]2[C@@H]3CCC4=CC(=O)CC[C@@H]4[C@H]3CC[C@@]21CC (stereo partly drawn) [Norgestrel],scaled lipid accumulation score,[2],0.037
same,scaled lipid accumulation score,[1],0.03
Nc1nc2c(nc(O)n2[C@@H]2O[C@H](CO)[C@@H](O)[C@H]2O)c(=O)[nH]1 [8-hydroxy Guanosine],scaled lipid accumulation score,[2],≤ 0
CCCCC[C@H](O)/C=C/[C@@H]1[C@H]2C/C(=C\CCCC(=O)O)C[C@H]2C[C@H]1O [5-cis Carbaprostacyclin],scaled lipid accumulation score,[2],≤ 0
O=C1OC[C@H](Cc2cccc(O)c2)[C@H]1Cc1cccc(O)c1,scaled lipid accumulation score,[2],≤ 0
O=C(Nc1cccc(Nc2nccc(Nc3cccc(C(F)(F)F)c3)n2)c1)C1CC1 [Aurora Kinase Inhibitor III],scaled lipid accumulation score,[3],0.0325
CCN(CC)CCCCNc1ncc2c(n1)N(C)C(=O)N(c1c(Cl)c(OC)cc(OC)c1Cl)C2,scaled lipid accumulation score,[5],≤ -0.008
same,scaled lipid accumulation score,[6],≤ -0.008
same,scaled lipid accumulation score,[7],≤ -0.001
same,scaled lipid accumulation score,[1],0.416
COc1cc(OC)cc(-c2cc3cnc(N)nc3nc2NC(=O)NC(C)(C)C)c1,scaled lipid accumulation score,[1],≤ 0
CCN(CC)CCNC(=O)COc1ccc(OC)cc1 [Mefexamide hydrochloride],scaled lipid accumulation score,,≤ 0
CCN(CC)CCCCNc1ncc2cc(-c3cc(OC)cc(OC)c3)c(NC(=O)NC(C)(C)C)nc2n1 [listing 1 of 3 here],scaled lipid accumulation score,[5],≤ 0
same,scaled lipid accumulation score,[6],≤ 0
CCN(CC)CCCCNc1ncc2cc(-c3cc(OC)cc(OC)c3)c(NC(=O)NC(C)(C)C)nc2n1 [listing 2 of 3 here],scaled lipid accumulation score,[7],1.12 (active)
same,scaled lipid accumulation score,[1],1.22 (active)
CCN(CC)CCNC(=O)COc1ccc(OC)cc1 [Mefexamide],scaled lipid accumulation score,library stock concentration: 6.3 mM,0.018
same,scaled lipid accumulation score,[1],≤ 0
CCN(CC)CCCCNc1ncc2cc(-c3cc(OC)cc(OC)c3)c(NC(=O)NC(C)(C)C)nc2n1 [listing 3 of 3 here],scaled lipid accumulation score,[3],1.34 (active)
same,scaled lipid accumulation score,[1],1.01 (active)
CCCCCCCCCCCCCC=CC(O)C(CO)NC(=O)CCCCCCCCCCCCCCCCCCCCCCC (stereo not drawn) [Lignoceric Ceramide],scaled lipid accumulation score,[2],≤ 0
Nc1nc2ccc(Cl)cc2n2c(-c3ccccc3)nnc12,scaled lipid accumulation score,[1],0.049
CCCCC#Cc1nc(NC)c2ncn([C@@H]3O[C@H](CO)[C@@H](O)[C@H]3O)c2n1,scaled lipid accumulation score,[1],≤ 0 and ≤ -0.006
CC(C(C)N1CC(=O)NC(=O)C1)N1CC(=O)NC(=O)C1 (stereo not drawn),scaled lipid accumulation score,library stock concentration: 17.7 mM,≤ -0.012
C=N[C@@H](C(=O)N[C@@H]1C(=O)N2[C@@H]1SC(C)(C)[C@@H]2C(=O)O)c1ccccc1 [Metampicillin sodium salt],scaled lipid accumulation score,,≤ 0
CC(=O)Oc1c(C)cccc1C(=O)O,scaled lipid accumulation score,[1],≤ 0
CCCCC[C@@](C)(O)/C=C/[C@@H]1[C@@H](C/C=C\CCCC(=O)OC)[C@@H](O)C[C@H]1O [15(R)-15-methyl Prostaglandin F2.alpha. methyl ester],scaled lipid accumulation score,[2],≤ 0
CN1CCc2c(c3ccccc3n2Cc2ccc(C(=O)NO)cc2)C1 [Tubastatin A HCl],scaled lipid accumulation score,[3],≤ 0
same,scaled lipid accumulation score,[1],0.218
CN1CCc2c(c3ccccc3n2Cc2ccc(C(=O)NO)cc2)C1 [Tubastatin A],scaled lipid accumulation score,[3],≤ 0
same,scaled lipid accumulation score,[1],≤ 0
Cn1cc(CNCC2CCN(c3ncc(C(=O)NO)cn3)CC2)c2ccccc21 [listing 1 of 2 here],scaled lipid accumulation score,[3],0.478
Cn1cc(CNCC2CCN(c3ncc(C(=O)NO)cn3)CC2)c2ccccc21 [listing 2 of 2 here],scaled lipid accumulation score,[1],0.985 (active)
O=C(C[S+]([O-])Cc1ccco1)NC/C=C\COc1cc(CN2CCCCC2)ccn1 (stereo not drawn) [Lafutidine],scaled lipid accumulation score,[3],≤ 0
same,scaled lipid accumulation score,[1],≤ 0
C=CCc1ccccc1OCC(O)CNC(C)C (stereo not drawn) [Alprenolol HCl],scaled lipid accumulation score,library stock concentration: 8 mM,0.203
CC(COc1ccccc1Cc1ccccc1)N1CCCCC1.O=P(O)(O)O (stereo not drawn),scaled lipid accumulation score,[1],1.02 (active)
C=CCc1ccccc1OCC(O)CNC(C)C (stereo not drawn) [Alprenolol hydrochloride],scaled lipid accumulation score,,0.634
same,scaled lipid accumulation score,[1],0.5
N=C(CC(O)COc1ccccc1-c1ccccc1)N1CCCCC1 (stereo not drawn),scaled lipid accumulation score,[1],0.781
O=c1ncc(F)c[nH]1 [5-fluoro-2-pyrimidone],scaled lipid accumulation score,[1],≤ 0
